This is a sample that favours compounds with a hit; in the whole collection about 18% have one here.
DT40 TDP1 no CPT: qHTS for Inhibitors of human tyrosyl-DNA phosphodiesterase 1 (TDP1): qHTS in cells in absence of CPT; 420,000 compounds, 15% hits; DT40 Tdp1-/- hTDP1 cells, no CPT, ATP luminescence, 48 h; Potency, µM (doses to about 46.2 µM), hits mostly inhibitors; AID 686978, 2013; further: nearly all actives have a fitted effect of over 55% in size
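Chicken DT40 Tdp1-/- cells stably complemented with human TDP1 were seeded at 400 cells/well with DMSO in place of 20 nM camptothecin. After compound pinning, cells grew at least 48 hr at 37 °C; viability read by CellTiter-Glo luminescence.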
CtBP-E1A blk: inhibitors of CtBP/E1A interaction; activity change, % (no concentration beside the values); AID 651724; 340,000 compounds, 0.49% hits; AlphaScreen GST-E1A/His-CtBP binding, 1536-well; active compounds read low; in the data active means activity change below about -65%; inconclusive means mostly about -30% to -63%
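GST-E1A and His-tagged CtBP (125 nM each as 5X stock) were preincubated with pin-transferred compound for 2 h at 37 °C in the dark, then glutathione donor and nickel acceptor beads were added for 1 h before AlphaScreen reading.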
IL-1B inflam inh: inhibitors of inflammasome signaling (IL-1 beta secretion) | 360,000 compounds, 4.7% hits | activity change, % at 57.5 µM | THP-1 LPS/ATP IL-1B secretion, AlphaLISA, 16 h; active compounds read low; in the data active means activity change below about -50%; inconclusive means mostly about -30% to -49%
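Secreted IL-1B measured by AlphaLISA bead assay after 16 h compound exposure of THP-1 cells; compounds (final up to 57.5 uM) added 1 h before LPS (250 ng/mL) and ATP (1.25 mM) stimulation; lower signal means less secretion.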
DT40 TDP1 CPT: DT40-hTDP1 cell growth loss with CPT; chicken DT40 Tdp1-/-;hTDP1 cells + 20 nM CPT, ATP luminescence, 48 h; Potency, µM (titrated, usually from 46.2 µM), hits mostly inhibitors; 420,000 compounds, 12% hits; further: nearly all actives have a fitted effect of over 55% in size
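Chicken DT40 Tdp1-/- cells stably complemented with human TDP1 were seeded at 400 cells/well in medium containing 20 nM camptothecin, exposed to pin-transferred compounds, and grown at 37 °C for at least 48 hr. Viability was read as ATP luminescence.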
TDP1 inh: TDP1 (human) enzyme inhibition; Q9NUW8; recombinant TDP1, AlphaScreen DNA substrate cleavage; Potency, µM (highest dose often 130 µM), usual class: inhibitors; 350,000 compounds, 0.28% hits; AID 485290; further: nearly all actives have a fitted effect of over 40% in size
Target sequence (Q9NUW8 whole entry, looked up): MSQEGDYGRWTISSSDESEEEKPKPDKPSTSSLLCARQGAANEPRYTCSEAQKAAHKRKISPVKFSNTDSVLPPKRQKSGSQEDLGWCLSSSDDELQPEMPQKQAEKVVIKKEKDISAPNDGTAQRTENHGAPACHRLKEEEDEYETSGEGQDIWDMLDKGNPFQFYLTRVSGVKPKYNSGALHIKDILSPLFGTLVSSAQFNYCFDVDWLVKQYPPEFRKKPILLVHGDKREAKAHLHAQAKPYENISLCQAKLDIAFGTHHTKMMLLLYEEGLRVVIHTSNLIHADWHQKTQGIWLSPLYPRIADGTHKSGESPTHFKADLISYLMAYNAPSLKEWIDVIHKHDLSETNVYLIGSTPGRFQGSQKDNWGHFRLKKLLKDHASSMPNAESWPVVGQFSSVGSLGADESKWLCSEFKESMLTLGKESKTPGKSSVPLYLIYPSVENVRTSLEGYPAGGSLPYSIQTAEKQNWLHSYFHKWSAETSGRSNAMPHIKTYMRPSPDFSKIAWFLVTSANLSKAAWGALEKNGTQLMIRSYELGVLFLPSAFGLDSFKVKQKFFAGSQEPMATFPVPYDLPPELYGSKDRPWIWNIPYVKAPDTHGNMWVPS
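Enzyme-compound mixtures sat 15 min at room temperature, followed by a 5 min reaction with 15 nM final substrate and 10 min with AlphaScreen beads. Recombinant human Tdp1 was used at 1 nM final.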
Six1-Eya2 inh: blocks human Six1 binding to Eya2. Q15475+O00167. AlphaScreen GST-Six1/His-Eya2 binding, biochemical; active compounds read low. activity change, % (test concentration not listed). 360,000 compounds, 0.56% hits; in the data active means activity change below about -65%; inconclusive means mostly about -30% to -63%
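AlphaScreen with GST-Six1 and His-Eya2 (5X mix: 250 nM and 500 nM), glutathione donor and nickel acceptor beads; buffer 50 mM Tris pH 8.0, 300 mM NaCl, 1 mM TCEP; 1 h at 37 C in the dark.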
Numbers stand for hits; . = inactive; ? = inconclusive; / = no result shown; [ ] = another dose, or the depositor's remark. Unless noted, the call rests on the fitted dose curve; in most records, active means well fitted curve in the direction sought with a large enough effect; inconclusive means small, poorly fitted or top-dose-only effect, or another doubt; inactive means no such curve, though single readings can be large; an effect the other way counts as inactive or inconclusive.

SMILES | DT40 TDP1 no CPT | CtBP-E1A blk | IL-1B inflam inh | DT40 TDP1 CPT | TDP1 inh | Six1-Eya2 inh
CC(=O)c1ccc(N2CCN(C(=O)c3cc4c(-c5ccccc5F)nn(C)c4s3)CC2)cc1 | 18.4µM | . | . | 18.4µM | . | .
COc1cc(=O)n(C)c2c(OCC3OC(C)(C)OC3(C)C)cccc12 (configuration not stated) | .[9.04 µM] | . | . | .[9.04 µM] | . | .
CCC1CCCCN1C(=O)c1ccc2c(c1)N(Cc1cccc(Cl)c1)C(=O)c1ccccc1S2(=O)=O (configuration not stated) | 16µM | / | / | 18µM | . | /
COc1ccc2ccccc2c1/C=N\NC(=O)c1cccnc1 | . | . | . | . | / | .
CCOC(=O)c1ccc(NC(=O)C2C3CCCCC32)cc1 (configuration not stated) | ? | . | -64 | . | . | .
C=CCC(CC(O)COCCC)C(=O)NNC(=S)Nc1ccccc1 (configuration not stated) | 2.3µM | . | . | 4.6µM | . | .
O=C(NCCCN1CCOCC1)c1ccc(Br)cc1 | . | . | . | . | . | .
COc1ccccc1NC(=O)c1ccc(CS(=O)(=O)c2ccc(C)cc2)cc1 | . | . | . | ? | . | .
COc1ccc(CNC(=O)CCn2c(=O)c3cccn3c3ccc(F)cc32)cc1OC | ? | / | / | . | . | /
Cn1c(/N=C/c2c(O)ccc3ccccc23)nc2ccccc21 | 5.8µM | . | . | 3.3µM | . | .
CCOC(=O)c1c(C)sc(-c2c(-c3ccccc3)[nH]c3[nH]c(=O)[nH]c(=O)c23)c1O | . | / | / | . | . | /
CCOC(=O)N1CCN(c2ncc(C(F)(F)F)cc2Cl)CC1 | ? | . | . | ? | . | .
COc1ccccc1CCNC(=O)C1CCN(c2nc3ccccc3nc2C(F)(F)F)CC1 | 7.3µM | / | / | 16µM | . | /
CCOC(=O)C1(CC2CC2)CCN(Cc2ccc(O)c(Cl)c2)CC1 | / | / | / | / | . | /
COC(=O)[C@]12CCCCC=C1N(Cc1cccc3ccccc13)C(=O)[C@H](CC(=O)N1CCN(C(=O)C3CC3)CC1)C2 | 21µM | . | . | ? | / | .
CCOC(=O)CC(C)(C)/C(C)=N/Nc1ccc([N+](=O)[O-])cc1[N+](=O)[O-] | 14.6µM | ? | . | ? | . | ?
Cc1ccc(Cc2c(-c3ccccc3)nc3c(C)cc(Br)cn23)cc1 | 10µM | . | . | ? | / | .
O=C(NN=Cc1ccccc1O)C1CC1 | 10µM | ? | . | 5.8µM | / | ?
O=C(O)c1ccc(Cl)c(S(=O)(=O)Nc2ccccc2N2CCOCC2)c1 | . | / | . | . | . | .
COc1cccc(CNc2ncnc3cc(Cl)ccc23)c1 | ? | / | . | ? | . | .
COc1ccc(C)cc1S(=O)(=O)N1CCN(c2cccc(C(F)(F)F)c2)CC1 | ? | . | . | . | . | .
CC1=C(c2ccc(C)cc2)S(=O)(=O)NC1=NCCCN1CCN(c2ccccc2F)CC1 | 16.4µM | / | / | ? | . | /
COc1cc(Cc2nc3ccccc3n2C(C)c2nc3ccccc3[nH]2)cc(OC)c1 (configuration not stated) | ? | . | . | 18.4µM | / | .
CC1=C(C(=O)N2CCCCC2)C(c2cccc(Cl)c2)n2c(nc3ccccc32)N1 (configuration not stated) | ? | / | / | 16µM | . | /
CCOC(=O)c1ccccc1NC(=O)N1CCn2c(C)ccc2C1CC (configuration not stated) | ? | . | . | 23.1µM | . | .
SMILES | DT40 TDP1 no CPT | CtBP-E1A blk | IL-1B inflam inh | DT40 TDP1 CPT | TDP1 inh | Six1-Eya2 inh
CC(/C=C/c1ccccc1)=N\NC(=O)CCc1ccccc1 | . | . | . | . | . | .
Cc1ccccc1Nc1nnc(SCC2CCCCO2)s1 (configuration not stated) | 18.4µM | . | ? | ? | . | .
C=CCNc1nc(C(=O)OCC)nc2ccccc12 | . | / | . | . | . | .
CCOCCCNc1ncnc2c1[nH]c1ccccc12 | 16.4µM | . | . | 10.3µM | . | .
CN(C)c1ccc(-c2ccc3ncnc(N4CCNCC4)c3c2)cc1 | ? | / | / | . | . | /
Cc1ccc(NC(=O)Cc2ccc(-n3c(C)nc4cccnc43)cc2)c(Cl)c1 | 4.11µM | / | / | 5.17µM | . | /
CCCNC(=O)N(CCOC)CC1CCCN(C2Cc3ccccc3C2)C1 (configuration not stated) | . | . | . | . | / | .
COc1cc2c(cc1NC(=O)COC(=O)[C@@H](NC(=O)c1ccccc1)C(C)C)oc1ccccc12 | ? | . | . | ? | . | .
COc1ccc(CCN2C(=O)NC(NS(=O)(=O)c3ccc(N)cc3)(C(F)(F)F)C2=O)cc1OC (configuration not stated) | . | . | . | . | . | .
C=CCN1C(=O)CSc2ccc(C(=O)NC3CCCCC3)cc21 | ? | . | . | ? | . | .
Cc1cccc(N(CC(=O)NCCSCc2ccccc2)S(=O)(=O)c2ccccc2)c1C | ? | / | / | 23.1µM | / | /
CCOc1ccc2nc(SCC3CC3(Cl)Cl)[nH]c2c1 (configuration not stated) | 18µM | . | -62 | ? | . | .
Cc1cccc(N2CCN(C(=O)CN3C(=O)C4CC=CCC4C3=O)CC2)c1C (configuration not stated) | ? | . | . | . | . | .
Nc1nonc1-n1nnc(C(=O)N/N=C/c2ccccc2)c1CSc1ccc(Cl)cc1 | ? | . | . | ? | . | .
COc1ccc2[nH]c(=O)c(CN(C(=O)c3cccc(Cl)c3)c3ccccc3OC)cc2c1 | ? | / | / | 23.1µM | . | /
CCc1ccc(N2C=C(C(=O)OC)C(c3ccc(OC)cc3)C(C#N)=C2N)cc1 (configuration not stated) | . | . | . | ? | / | .
O=C(Nc1ccn(CCCNCC2CCCCC2)c(=O)n1)OCc1ccccc1 | ? | . | . | ? | / | .
CCOC(=O)c1cccc(Nc2nc(C(=O)OCC)nc3ccccc23)c1 | 3.3µM | / | / | 4.1µM | . | /
CCOC(=O)C1(Cc2cccc(OC)c2)CCCN(C(=O)c2cc(C)on2)C1 (configuration not stated) | . | . | . | ? | . | .
Cc1cc(CNC(=O)c2cc(Br)ccc2Cl)nn1C | . | . | . | ? | . | .
COC(=O)c1ccc(Cn2cnc3c(Cl)ncnc32)cc1 | ? | . | -94 | ? | / | .
CC1CCN(CCOCCOc2ccc(Br)cc2Cl)CC1 | 21µM | . | ? | 18µM | . | .
COc1ccc2nc(C)cc(SCC(=O)NNC(=O)COc3cccc4ccccc34)c2c1 | ? | . | . | . | . | .
COc1cccc(CC(=O)Nc2ccc(-c3nc4ccccc4s3)cc2)c1 | . | / | / | . | . | /
Cc1cc(C(=O)NC2CCCc3c2cnn3-c2ccccc2F)nc(C)n1 (configuration not stated) | ? | . | . | ? | . | .
Cc1cc2oc(=O)cc(CN(C)Cc3ccccc3F)c2cc1Cl | ? | . | . | ? | / | .
CCOC(=O)c1ccc(NC(=O)CSC2=NN3CCCC(=O)N=C3S2)cc1 | ? | . | . | 21µM | . | .
